In the library only some 1.2% were active in any assay of this set; here they are far more common.
Avidin bead fluor: compound fluoresces at 488/530 nm on avidin beads | compound fluorescence 488/530 nm, flow cytometry; active compounds read high | fluorescence (KMESF) at 10 µM | 220,000 tested, 0.38% active | AID 1775; in the data active = fluorescence above about 47
RGS4-Gao reg: human RGS4-Galphao interaction regulation; Multiplexed bead flow cytometry, RGS4-Galphao binding; actives lie on both sides; binding response (% of control), % at 10 µM; P09471; 220,000 tested, 0.33% active; AID 1415; in the data active = binding response below about 49% or above about 150%; inactive = in between;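 note: fluorescent Galphao activated with aluminum fluoride binding bead-coupled RGS4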
Target sequence (P09471 whole entry, looked up): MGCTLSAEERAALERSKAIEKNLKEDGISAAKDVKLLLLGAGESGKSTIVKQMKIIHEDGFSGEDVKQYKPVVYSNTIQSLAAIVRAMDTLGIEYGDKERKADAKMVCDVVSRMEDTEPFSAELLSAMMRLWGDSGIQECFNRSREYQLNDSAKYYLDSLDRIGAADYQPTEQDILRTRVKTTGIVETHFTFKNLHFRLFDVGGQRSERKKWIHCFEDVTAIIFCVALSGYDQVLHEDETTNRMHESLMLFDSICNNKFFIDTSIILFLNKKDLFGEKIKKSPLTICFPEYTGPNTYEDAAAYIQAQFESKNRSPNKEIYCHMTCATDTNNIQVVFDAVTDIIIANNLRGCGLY
GSH bead fluor: GSH bead compound fluorescence profile; GSH beads flow cytometry, compound fluorescence 488/530 nm; active compounds read high; fluorescence (KMESF) at 10 µM; 190,000 tested, 0.25% active; AID 1776; in the data active = fluorescence above about 89;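 note: glutathione beads carrying GST-tagged Bcl family fusion proteins plus one bare bead set; values are compound well signal with DMSO vehicle wells as background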
RGS8-Gao reg: modulates binding of RGS8 to human Galphao. P09471. multiplexed bead flow cytometry; actives lie on both sides. response (percent of control binding), % at 10 µM. 220,000 tested, 0.34% active. AID 1423; in the data active = response below about 60% or above about 140%; inactive = in between;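 note: Galphao activated as the GDP aluminium fluoride complex binding bead-coupled RGS8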
RGS7-Gao reg: modulates binding of RGS7 to human Galphao. P09471. Multiplexed bead flow cytometry; actives lie on both sides. binding response (% of control), % at 10 µM. 220,000 tested, 0.35% active. AID 1439; in the data active = binding response below about 49% or above about 150%; inconclusive = no clear call, values can overlap the other calls; inactive = in between;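 note: fluorescent Galphao held in activated GDP-AlF4 state binding bead-coupled RGS7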
RGS16-Gao: RGS16-Galphao interaction regulator (human) | O15492+P09471 | bead-based flow cytometry RGS16-Galphao binding, fluorescence; actives lie on both sides | binding response (% of control), % at 10 µM | 220,000 tested, 0.38% active;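 note: Galphao activated by GDP with aluminum fluoride before binding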
RGS-Gao: modulates binding between human RGS4 and Galphao; 1,600 tested, 99% active; multiplexed bead flow cytometry, RGS–Galpha-o binding; shares compounds with RGS16-Gao; RGS4–Galpha-o binding response, % at 10 µM; AID 1504;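 note: fluorescently labeled Galpha-o bound to GDP with aluminium fluoride binding biotinylated RGS beads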
Biotin-avidin: counter-screen: compounds disrupting biotin binding to avidin beads; shares compounds with RGS16-Gao; streptavidin beads, fluorescein-biotin binding, flow cytometry; inhibition, % at 10 µM; 1,700 tested, under 10 active;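 active = inhibition above 50%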;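 note: median green fluorescence of gated singlet beads compared with DMSO control wells; 0% = DMSO wells and 100% = complete loss of bead fluorescence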
RGS8-Gao confirm: confirmation of regulators of human RGS8-Galphao interaction; binding response (% of control), % at 10 µM; AID 1836; bead-based flow cytometry RGS8-Galphao binding, fluorescence; actives lie on both sides; 1,700 tested, 3% active; shares compounds with RGS16-Gao; in the data active = binding response below about 72% or above about 130%; inactive = in between;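 note: Galphao activated as GDP AlF4 complex before binding bead RGS8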
RGS7-Gao single: confirmation of regulators of human RGS7-Galphao interaction | shares compounds with RGS16-Gao | 1,700 tested, 7.8% active | response (percent of control binding), % at 10 µM | bead-based flow cytometry RGS7-Galphao binding; actives lie on both sides | AID 1837; in the data active = response below about 75% or above about 130%; inactive = in between;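 note: fluorescent Galphao activated with GDP and aluminum fluoride binding bead-coupled RGS7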
RGS16-Gao single: confirmation of regulators of human RGS16-Galphao interaction; 1,700 tested, 4% active; shares compounds with RGS16-Gao; bead-based flow cytometry, RGS16-Galphao binding; actives lie on both sides; AID 1838; response (% of control binding), % at 10 µM; in the data active = response below about 74% or above about 130%; inactive = in between;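 note: Galphao activated as the GDP aluminium fluoride complex binding bead-coupled RGS16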
RGS4-Gao single: confirmation of regulators of human RGS4-Galphao interaction; shares compounds with RGS16-Gao; RGS4-Galphao binding, multiplexed bead flow cytometry; actives lie on both sides; binding response (% of control), % at 10 µM; 1,700 tested, 4% active; AID 1840; in the data active = binding response below about 74% or above about 130%; inactive = in between
RGS19-Gao single: RGS19-Galphao interaction regulation, single point confirmation; 1,700 tested, 5% active; response (percent of control binding), % at 10 µM; bead-based flow cytometry RGS19-Galphao binding; actives lie on both sides; shares compounds with RGS16-Gao; in the data active = response below about 50% or above about 160%; inactive = in between;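 note: 100% = no compound control and 0% = blank background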
Target sequence (P09471 whole entry, looked up): as above
Target sequence (P49795 whole entry, looked up): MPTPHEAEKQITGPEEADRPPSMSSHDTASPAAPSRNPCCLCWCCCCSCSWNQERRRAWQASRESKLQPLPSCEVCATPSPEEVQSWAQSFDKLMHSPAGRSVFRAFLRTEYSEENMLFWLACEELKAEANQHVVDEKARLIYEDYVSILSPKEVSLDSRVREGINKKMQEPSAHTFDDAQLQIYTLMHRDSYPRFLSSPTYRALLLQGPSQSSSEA
Active calls of the source: *; ? = inconclusive; / = not tested or not shown; [ ] = dose if it differs, or a comment. Unless noted, the rule behind the calls is not given here.

SMILES	Avidin bead fluor	RGS4-Gao reg	GSH bead fluor	RGS8-Gao reg	RGS7-Gao reg	RGS16-Gao	RGS-Gao	Biotin-avidin	RGS8-Gao confirm	RGS7-Gao single	RGS16-Gao single	RGS4-Gao single	RGS19-Gao single
COc1ccc(NC(=O)c2ccc(COCC(F)(F)C(F)F)cc2)cc1	2	78	13	68	93	25*	78*	0	104	103	104	102	118
O=[N+]([O-])c1cc2c(cc1Br)CCN2	10	98	20	100	100	100	/	/	/	/	/	/	/
N#C/C(=C1\CCCN1)c1nc2ccccc2c(=O)[nH]1	15	100	31	100	100	102	/	/	/	/	/	/	/
COc1ccc(S(=O)(=O)N2CCC(N3CCCCC3)CC2)cc1	15	98	16	103	101	98	/	/	/	/	/	/	/
Cc1cc2c(sc3c(C)ccc(C)c32)c(C)n1	3	100	/	99	?	102	/	/	/	/	/	/	/
COc1cccc(-c2nnc(NC(=O)c3ccc4ncsc4c3)o2)c1	8	100	4	91	97	45	/	/	/	/	/	/	/
CC(C)=NOc1nc(N(C)C)nc(N(C)C)n1	11	108	10	130	108	208*[activator]	108*	-2	108	102	111	104	101
Cc1ccc(/C=C/S(=O)(=O)NCc2ccc(F)cc2)cc1	10	98	68	100	93	99	/	/	/	/	/	/	/
O=C(COC(=O)c1cccnc1Cl)c1ccc(OC(F)F)cc1	12	91	10	95	102	86	/	/	/	/	/	/	/
CC(=O)OCC1(C)CN(c2ccccc2)NC1=O (stereo not given)	10	100	14	99	?	100	/	/	/	/	/	/	/
Cc1ccc(C(=O)n2nc(C#N)c(C#N)c2N)cc1	12	99	/	109	?	107	/	/	/	/	/	/	/
C#CCOCCOCCOCCNc1nc(N2CCN(C(=O)[C@H]([C@@H](C)CC)n3cc([C@@H](N)CO)nn3)CC2)nc(N2CCN(C(=O)[C@H]([C@@H](C)CC)n3cc([C@@H](N)Cc4ccc(O)cc4)nn3)CC2)n1	0	22*	18	41*	18*	18*	/	0	100	101	99	99	88
CN1C(=O)/C(=C/c2ccccc2OCc2cccc(F)c2)N(C)C1=S	/	/	36	/	/	/	/	2	100	99	101	99	97
CCOc1ccc(NS(=O)(=O)c2ccc3ncsc3c2)cc1	8	146	15	134	152*[activator]	143	146*	1	100	97	98	100	111
NS(=O)(=O)c1cccc(NC(=O)Cc2ccc(Cl)c(Cl)c2)c1	12	156*[activator]	14	148*[activator]	167*[activator]	150	/	1	101	97	101	100	87
CCCn1c(SCC(=O)N2CCCC2)nc2c1c(=O)n(C)c(=O)n2C	77*	157*[activator]	9	93	188*[activator]	107	/	-1	100	95	97	97	97
C[C@H](O)CC1=C[C@H](O)[C@@H](C)OC1=O	5	94	19	98	92	99	/	/	/	/	/	/	/
COc1cc(C(=O)OC(C)CN2CCCC2)cc(OC)c1OC (stereo not given)	6	47*	25	49*	44*	42	/	0	105	105	111	107	118
Cc1cccc2sc(NC(=O)[C@@H]3CCCN3C(=O)c3cccs3)nc12	7	101	16	131	111	211*[activator]	101*	-3	100	96	100	97	101
CCOC(=O)c1cnc2c(C(=O)OC)cccc2c1NCc1cccnc1	10	101	18	102	100	100	/	/	/	/	/	/	/
Cc1oc2ccc(O)c(CN(C)C)c2c1C(=O)c1ccccc1	16	123	12	153*[activator]	122	275	123*	1	100	100	98	97	108
COc1cc(NC(=O)c2ccc(COc3ccccc3Br)o2)cc(OC)c1OC	77*	149	30	112	126	208*[activator]	149*	2	96	91	94	95	82
CC(=O)c1cccc(NS(=O)(=O)c2ccc(N/C=C\C(=O)c3ccc(C)cc3)cc2)c1	25	138	12	90	264*[activator]	114	138*	/	/	/	/	/	/
CO/C(N)=C(\C#N)N=Cc1ccccc1Cl	12	100	20	101	103	102	/	/	/	/	/	/	/
COc1cccc(OC)c1C(=O)NC(=S)Nc1ccc2oc(=O)ccc2c1	12	101	10	103	102	100	/	/	/	/	/	/	/
SMILES	Avidin bead fluor	RGS4-Gao reg	GSH bead fluor	RGS8-Gao reg	RGS7-Gao reg	RGS16-Gao	RGS-Gao	Biotin-avidin	RGS8-Gao confirm	RGS7-Gao single	RGS16-Gao single	RGS4-Gao single	RGS19-Gao single
Cn1c(=O)c([N+](=O)[O-])c(-n2cnc3ccccc32)c2ccccc21	4	104	/	105	?	106	/	/	/	/	/	/	/
Cc1cc(N2CCN(c3nnnn3-c3ccccc3)CC2)n2ncnc2n1	3	131	31	140*[activator]	120	554	131*	0	95	85	95	90	111
CCOC(=O)/C(C(=O)Nc1ccccc1Cl)=C1/NC(C)(C)Cc2ccccc21	/	/	17	/	/	/	/	5	95	73*	86	85	88
CCc1nc(SCC(=O)c2ccc3c(c2)OCCO3)c2ccccc2n1	15	120	25	142*[activator]	111	242	120*	-1	105	106	105	105	97
NC(N)=Nc1nc2ccccc2o1	4	100	/	104	?	104	/	/	/	/	/	/	/
Cc1ccc(-c2nn(CC(=O)N3CCOCC3)c(=O)c3ccccc23)cc1S(=O)(=O)N(C)C	62*	163*[activator]	/	116	?	152	/	1	102	102	100	100	110

Assay outcomes from PubChem BioAssay.
